This is a sample that favours compounds with a hit; in the whole collection about 5.5% have one here.
MBNL1-CUG inh – blocks human MBNL1 binding to CUG repeat RNA; TR-FRET MBNL1-His/biotin-(CUG)12 binding, 665/545 ratio; Potency, µM (series often up to 57.5 µM), for the others: at the highest dose activity change, negative = inhibition, hits mostly inhibitors; actives 0.036% (n = 280,000); active = well fitted inhibition curve with a large enough effect in the signal ratio, with a control signal flat, not every such curve was filed as active; inconclusive = small, poorly fitted or top-dose-only effect, or effect the other way, or a change in a side signal; inactive = no such curve, though single readings can be large or run the other way; the % refers to the signal ratio; note: potency is the fitted concentration of half-maximal effect; % is set by controls: 0 for no effect and ±100 for the full control effect
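Inhibition of protein-RNA binding appears as loss of TR-FRET between terbium anti-His antibody on MBNL1-His and streptavidin-XL665 on biotin-(CUG)12. Activity is normalized to buffer-only and uninhibited-complex controls.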
RORgamma inh – ROR gamma (mouse) transcription inhibition. P51450. Drosophila S2 Gal4-RORgamma UAS-luciferase reporter, 20 h. Potency, µM (top dose mostly 53.6 µM), inactives show at the top dose activity change, negative = inhibition, hits mostly inhibitors. actives 5.4% (n = 310,000); note: potency is the fitted concentration of half-maximal effect; % is set by controls: 0 for no effect and ±100 for the full control effect; nearly all actives have a fitted effect of over 60% in size
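Luminescence from a UAS-regulated Photinus luciferase reporter in stably transfected Drosophila Schneider cells is measured; decreased signal marks ROR gamma inhibition. Fusion expression is induced by 700 uM copper sulfate for 20 hr.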
CtBP-E1A inh – blocks the CtBP interaction with E1A; AlphaScreen GST-E1A/His-CtBP binding, 1536-well; hits give low values; activity change, % (concentration not given with the values); actives 0.49% (n = 340,000); in the data active = activity change below about -65%; inconclusive = mostly about -30% to -63%; note: % is set by controls: 0 for no effect and ±100 for the full control effect
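GST-E1A and His-tagged CtBP (125 nM each as 5X stock) were preincubated with pin-transferred compound for 2 h at 37 °C in the dark, then glutathione donor and nickel acceptor beads were added for 1 h before AlphaScreen reading.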
Gal4-VP16 FLuc – inhibits Gal4-VP16 luciferase reporter, ROR gamma counter-screen; Drosophila S2 Gal4-VP16 UAS-luciferase, luminescence, 20 h; AID 2546; actives 3.5% (n = 310,000); Potency, µM (series often up to 53.6 µM), without a hit: at the top dose activity, negative = inhibition, actives largely listed as inhibitors;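 note: Gal4-VP16 expression switched on by copper sulfate through the metallothionein promoter; potency is the fitted concentration of half-maximal effect; % is set by controls: 0 for no effect and ±100 for the full control effect; nearly all actives have a fitted effect of over 50% in size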
CBFb RUNX1 block – blocks binding between human CBF-beta and RUNX1; Q01196+Q13951; AlphaScreen CBFb-His/RUNX1-biotin binding, biochemical; Potency, µM (doses to about 59.8 µM), for the others: at the top dose activity, negative = inhibition, usual class: inhibitors; 230,000 tested, under 10 active; AID 1477; note: % of control where 0% means no effect
Target sequence (Q01196 whole entry, looked up): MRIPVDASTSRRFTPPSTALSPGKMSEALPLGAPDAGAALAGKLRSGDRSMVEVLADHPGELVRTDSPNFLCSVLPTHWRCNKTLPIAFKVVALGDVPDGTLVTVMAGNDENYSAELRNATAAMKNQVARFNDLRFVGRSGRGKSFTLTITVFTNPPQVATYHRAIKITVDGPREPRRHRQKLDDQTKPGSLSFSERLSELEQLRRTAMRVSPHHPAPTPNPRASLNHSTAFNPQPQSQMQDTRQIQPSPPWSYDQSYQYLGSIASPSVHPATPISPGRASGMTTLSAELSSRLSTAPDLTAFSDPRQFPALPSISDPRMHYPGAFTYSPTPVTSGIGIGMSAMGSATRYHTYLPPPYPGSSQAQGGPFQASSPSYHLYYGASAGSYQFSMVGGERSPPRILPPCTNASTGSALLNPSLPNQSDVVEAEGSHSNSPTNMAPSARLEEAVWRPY
Target sequence (Q13951 whole entry, looked up): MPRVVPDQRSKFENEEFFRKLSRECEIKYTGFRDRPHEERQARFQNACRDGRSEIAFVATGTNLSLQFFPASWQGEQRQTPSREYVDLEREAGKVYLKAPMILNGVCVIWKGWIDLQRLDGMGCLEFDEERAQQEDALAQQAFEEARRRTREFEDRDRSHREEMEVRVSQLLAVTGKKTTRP
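Read-out: AlphaScreen. Format: His-CBF-beta with biotinylated RUNX1 (30 nM each) preincubated 20 min, compound 15 min, Ni-chelate plus streptavidin beads 90 min; room temperature throughout.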
Six1-Eya2 inh – inhibitors of human Six1/Eya2 interaction; actives 0.56% (n = 360,000); AlphaScreen GST-Six1/His-Eya2 binding, biochemical; hits give low values; AID 651725; activity change, % (concentration not given with the values); Q15475+O00167; in the data active = activity change below about -65%; inconclusive = mostly about -30% to -63%; note: % is set by controls: 0 for no effect and ±100 for the full control effect
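AlphaScreen with GST-Six1 and His-Eya2 (5X mix: 250 nM and 500 nM), glutathione donor and nickel acceptor beads; buffer 50 mM Tris pH 8.0, 300 mM NaCl, 1 mM TCEP; 1 h at 37 C in the dark.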
* hit, by the source's call; ? = inconclusive; . = no result given; ! = a repeat was not active; [ ] = remark or other dose. Unless noted, calls come from the whole dose curve; as a rule, active = well fitted curve in the direction sought with a large enough effect; inconclusive = small, poorly fitted or top-dose-only effect, or another doubt; inactive = no such curve, though single readings can be large; an effect the other way counts as inactive or inconclusive.

SMILES | MBNL1-CUG inh | RORgamma inh | CtBP-E1A inh | Gal4-VP16 FLuc | CBFb RUNX1 block | Six1-Eya2 inh
COc1ccc2[nH]cc(CCNc3ncncc3-c3ccoc3)c2c1 | . | -6% | . | 11µM* | . | .
CCOC(=O)C1(O)Oc2cc(OC)cc(OC)c2C(=O)C1c1ccccc1 (centres undefined) | . | 10% | . | -13% | . | .
NCc1csc(Nc2ncccn2)n1 | . | . | -81* | . | . | -73*
CCOC(=O)C1CCCN(CC(=O)Nc2cc(C)cc(C)c2)C1 (centres undefined) | 0% | -14% | 8 | -5% | -5% | -1
COC(=O)c1c(Cl)c2n3ccccc3c(C)c(-c3ccccc3)c-2c1C(=O)OC | ? | -4% | ? | -11% | -14% | -68*
COc1cccc(C(=O)Nc2ccc(NC(=O)C(C)(C)C)cn2)c1 | -3% | 7.1µM* | -2 | 8.9µM* | 11% | -1
COc1ccc(C(=O)NC(=S)NCc2ccco2)cc1OC | ? | 18µM* | -1 | 16%[0.365 µM] | -4% | -15
O=C(CCCOc1ccc(Cl)cc1Cl)N/N=C/c1ccc(Cl)cc1 | -6% | -41% | 0 | ? | -5% | 2
CCNC(=S)NC(=NCc1cccnc1)Nc1nc(C)cc(C)n1 | -4% | 11µM* | . | ? | . | 0
O=C(NNc1ccc(Cl)cc1)c1c(F)cccc1Cl | -16% | 6% | -2 | -6% | 9% | -5
COc1ccc(C2C3=C(Nc4ncnn42)c2ccccc2CC3)cc1OC (centres undefined) | 11% | -21% | . | 1% | -2% | .
Cc1sc(N/N=C/c2cccs2)nc1-c1ccccc1 | 1% | 7.1µM* | -11 | 10µM* | -9% | -16
CCOc1ccc(C(C(=O)NCC2CCCO2)N(C(=O)c2snc(C(N)=O)c2N)c2ccc3c(c2)OCCO3)cc1 (centres undefined) | ? | ? | 3 | -3% | . | -2
Cc1cc(O)c(/C=N/OCc2ccc(Cl)cc2Cl)c(=O)o1 | -3% | 13µM* | 1 | ? | 6% | 6
NNC(=O)c1sc2cc(C(F)(F)F)cnc2c1-c1cccnc1 | -2% | 14µM* | 2 | ? | 3% | 2
CCCOc1ccc(-c2c(C(=O)N/N=C/c3ccc(OCC)cc3)nnn2-c2nonc2N)cc1 | -6% | 10µM* | -2 | 10µM* | 2% | 5
Cc1ccccc1NC(=S)NCCO | -2% | 24% | -7 | -3% | 0% | 11
C/C(Cn1cnc([N+](=O)[O-])n1)=N\NC(=O)c1ccccc1F | . | . | 7 | . | . | 1
CC(Sc1ccc2c(c1)OCCO2)C(=O)Nc1ccc(N2CCOCC2)cc1 (centres undefined) | -8% | -6% | -18 | -9% | ? | 0
CC(C)(C)NC(=O)CCN(/N=C/c1ccccc1)C1=NS(=O)(=O)c2ccccc21 | -1% | 41% | -65* | 0% | . | ?
O=C(CCc1ccccc1)Oc1ccccc1[N+](=O)[O-] | . | . | -16 | . | . | -14
c1ccc(-c2n[nH]c(-c3ccccn3)n2)nc1 | -1% | ? | -95* | ? | 1% | -92*
COCC(=O)O | . | 4% | . | 8% | 3%[21.7 µM] | .
Cc1cc(Cl)ccc1OCC(=O)N(Cc1ccco1)c1c(N)n(Cc2ccccc2)c(=O)[nH]c1=O | . | . | 0 | . | . | -1
COC(=O)C1=C(C)N(Cc2ccccc2)C2=C(C(C)=O)C(c3ccccc3)[C@@](O)(C(=O)OC)C(=O)N2C1c1ccccc1 (some centres undefined) | . | -3%[10 µM] | . | 3%[10 µM] | 12%[13.1 µM] | .
SMILES | MBNL1-CUG inh | RORgamma inh | CtBP-E1A inh | Gal4-VP16 FLuc | CBFb RUNX1 block | Six1-Eya2 inh
O=C1NC(=S)SC1=Cc1cccs1 | . | . | -25 | . | . | -4
COc1ccc(CNC(=O)c2ccc(-c3ccccc3)cc2)cc1 | 7% | 21% | 4 | 22% | 2% | 8
CC(=O)n1cc(/C=N/NC(=O)c2ccc([N+](=O)[O-])cc2)c2ccccc21 | ? | 3.5µM* | . | ? | . | -10
COc1cccc(Nc2nc(C(N)Cc3ccccc3)cs2)n1 (centres undefined) | . | . | -25 | . | . | -19
Cc1ccccc1/C=N/Nc1nc2ccccc2[nH]1 | 2% | 7.1µM* | -8 | -93% | -2% | 12
CC1=C(/C=C/C(C)=N\NC(=O)c2ccncc2)C(C)(C)CCC1 | 13% | 7.9µM* | -22 | ? | 1% | 3
COc1ccc(C(=O)Nn2c(SCC(=O)NC3CCCCC3)nc3ccccc3c2=O)cc1 | -6% | ? | -27 | 13µM* | -8% | -14
COc1cc(/C=C2\CCCc3c2nc2ccccc2c3C(=O)O)cc(Br)c1O | ? | 3% | ? | -2% | . | ?
S=C(Nc1cc(Cl)cc(Cl)c1)N1CCN(c2ccccn2)CC1 | -8% | 11µM* | 0 | -22% | . | -6
Cc1ccc(SCc2cc(=O)[nH]c(Nc3nc(C)c4ccc(C)cc4n3)n2)cc1 | . | -1% | 7 | -5% | 5% | 5
COc1ccc(-c2cc(C(F)F)nc(-n3nc(C)cc3C)n2)cc1 | -4% | 0.89µM* | ? | 1.4µM* | 8% | ?
O=[N+]([O-])c1ccccc1NC(=S)N/N=C/c1ccc(O)c(O)c1 | ? | 10µM* | ? | ? | ? | -21
O=C(Nc1ccc(OC(F)F)c(Cl)c1)Nc1ccc2c(c1)OCO2 | -5% | 7% | 23 | 9% | 1% | 2
O=C(COC(=O)c1ccc([N+](=O)[O-])o1)Nc1cccc(S(=O)(=O)N2CCOCC2)c1 | ? | ? | 6 | 7.1µM* | -3% | -7
COCC1CCN(C(=O)c2cc(COc3cccc4cnccc34)on2)CC1 | 24% | 23% | 0 | 13µM* | . | -1
Cc1cccc(C(=S)N2CCOCC2)n1 | . | . | 1 | . | . | -2
O=C(Nc1nnc(-c2ccc(F)cc2)o1)c1cccc([N+](=O)[O-])c1 | 10% | 0.4µM* | -10 | 0.79µM* | -10% | 2
CCCOc1ccc(C(=O)NC(=S)Nc2nc3ccccc3s2)cc1 | -7% | 0.79µM* | 16 | ? | 6% | 0
